According to PubChem BioAssay (NCI):
This is part of a sample that, as a whole, favours compounds with a hit. Of some 79,000 tested, about 15% had one in any assay. Calls of active or inactive are those of the source. No stated cut-off is given here; in the data, active means growth inhibition above about 70%; inactive means the rest.

What was measured:
[1] = NCI Yeast Anticancer Drug Screen. Data for the rad52 strain (AID 147);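 further: 0% = growth of vehicle-treated control cultures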; conditions: S. cerevisiae rad52 mutant growth inhibition, active compounds read high
How it was run: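 The repair-mutant yeast strain was incubated with compounds, then growth was read and inhibition derived relative to vehicle.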

[2] = NCI Yeast Anticancer Drug Screen. Data for the wt1 strain (AID 149);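 further: 0% = growth of vehicle-treated wt1 cultures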; conditions: S. cerevisiae wt1 strain (SPY 50644) growth inhibition, active compounds read high
How it was run: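 Compounds are added to wt1 yeast cultures. Growth is then measured. Inhibition is expressed relative to vehicle-treated controls.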

[3] = NCI Yeast Anticancer Drug Screen. Data for the rad50EPP+ strain (AID 151);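 further: 0% = growth of vehicle-treated control cultures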; conditions: S. cerevisiae rad50 mutant strain, active compounds read high
How it was run: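 Vehicle-normalised growth inhibition; rad50EPP+ yeast strain, altered in DNA damage repair, compound-treated.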

[4] = NCI Yeast Anticancer Drug Screen. Data for the mgt1 strain (AID 153); conditions: S. cerevisiae mgt1 mutant growth inhibition, active compounds read high
How it was run: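 Vehicle-normalized growth inhibition is determined in mgt1 yeast, a strain selected for a defined alteration in DNA repair or cell cycle control.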

[5] = NCI Yeast Anticancer Drug Screen. Data for the rad50 strain (AID 155);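 further: 0% = growth of vehicle-only cultures of the same strain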; conditions: S. cerevisiae rad50 strain growth inhibition, active compounds read high
How it was run: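 Inhibition values express reduced yeast growth in compound-treated cultures relative to vehicle-treated controls.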

[6] = NCI Yeast Anticancer Drug Screen. Data for the mec2-1 strain (AID 157); conditions: S. cerevisiae mec2-1 strain, active compounds read high
How it was run: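 Mutant yeast (mec2-1) grown with compound; growth inhibition relative to vehicle control reported.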

[7] = NCI Yeast Anticancer Drug Screen. Data for the rad14 strain (AID 159);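 further: 0% = growth of vehicle-treated control cultures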; conditions: S. cerevisiae rad14 strain growth inhibition, active compounds read high
How it was run: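 A mutant yeast strain defective in DNA damage repair is treated with compound; inhibition of its growth is scored against untreated, vehicle-exposed cultures.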

[8] = NCI Yeast Anticancer Drug Screen. Data for the sgs1 mgt1 strain (AID 161);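 further: 0% = growth of cultures given vehicle only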; conditions: S. cerevisiae sgs1 mgt1 strain, active compounds read high
How it was run: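 Compounds are added to genetically altered yeast, and growth is compared with cultures given vehicle alone to give percent inhibition.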

[9] = NCI Yeast Anticancer Drug Screen. Data for the CLN2oe strain (AID 163);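 further: 0% = growth of vehicle-only control cultures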; conditions: S. cerevisiae CLN2oe strain, active compounds read high
How it was run: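 Compounds are applied to yeast harbouring a defined cell-cycle control change; reduced growth compared with vehicle-treated controls gives the value.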

[10] = NCI Yeast Anticancer Drug Screen. Data for the cln2 rad14 strain (AID 165);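 further: 0% = growth equal to vehicle treated cultures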; conditions: S. cerevisiae cln2 rad14 strain, active compounds read high
How it was run: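 Readout is yeast growth inhibition versus vehicle-treated controls, using a strain with cln2 and rad14 alterations exposed to compound.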

[11] = NCI Yeast Anticancer Drug Screen. Data for the bub3 strain (AID 167); conditions: S. cerevisiae bub3 mutant strain, active compounds read high
How it was run: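 Steps: expose the mutant yeast strain to compound; grow alongside vehicle-treated cultures; measure growth; express inhibition against the vehicle cultures.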

[12] = NCI Yeast Anticancer Drug Screen. Data for the wt2 strain (AID 169);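 further: 0% = growth of vehicle-treated yeast cultures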; conditions: S. cerevisiae wt2 strain growth inhibition, active compounds read high
How it was run: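 Against vehicle-treated controls, the growth of yeast exposed to each compound was compared, and the inhibition was recorded.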

[13] = NCI Yeast Anticancer Drug Screen. Data for the mlh1 strain (AID 171);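 further: 0% = growth of vehicle-treated control cultures of the same strain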; conditions: S. cerevisiae mlh1 strain growth inhibition, active compounds read high
How it was run: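 Measured: yeast growth. Reference: vehicle-treated controls. Organism: strain with a defined alteration affecting DNA damage repair or cell cycle control, treated with compound.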

[14] = NCI Yeast Anticancer Drug Screen. Data for the mlh1 rad18 strain (AID 175); conditions: S. cerevisiae mlh1 rad18 strain growth inhibition, active compounds read high
How it was run: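 Genetically defined yeast (DNA repair-deficient) exposed to compounds; growth inhibition determined relative to vehicle.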

[15] = NCI Yeast Anticancer Drug Screen. Data for the rad18 strain (AID 177); conditions: S. cerevisiae rad18 mutant growth inhibition, active compounds read high
How it was run: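 Vehicle-treated cultures served as the baseline for scoring compound-induced growth inhibition in DNA-repair-mutant yeast.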

[16] = NCI Yeast Anticancer Drug Screen. Data for the sgs1 strain (AID 173);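 further: 0% = growth of vehicle-only control cultures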; conditions: S. cerevisiae sgs1 mutant, active compounds read high
How it was run: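 Each compound was added to cultures of the altered yeast strain. Growth was recorded, and inhibition was derived by comparison with vehicle controls.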

[17] = at 5.0 µM (retest, dose inferred, filed as 0.5)
[18] = at 50.0 µM (retest, dose inferred, filed as 5.0)

Measured: growth inhibition

O=C1C[C@H]2[C@H](c3ccc(Br)cc3)[C@H]3C(=O)c4ccccc4NC(=O)[C@@H]3[C@@]2(O)c2ccccc2N1
active: [5]; at 50.0 µM 96.8% | [6]; at 50.0 µM 97.8% | [8]; at 50.0 µM 96.4% | [10]; at 50.0 µM 97% | [11]; at 50.0 µM 72% | [14]; at 50.0 µM 97.8%
inactive: [1]; at 1.2 µM 5% | [1]; at 3.7 µM 7% | [1]; at 11.0 µM 8% | [1]; at 33.0 µM 38% | [1]; at 100.0 µM 33% | [2]; at 1.2 µM 6% | [2]; at 3.7 µM 10% | [2]; at 11.0 µM 11% | [2]; at 33.0 µM 14% | [2]; at 100.0 µM 16% | [3]; at 1.2 µM 0% | [3]; at 3.7 µM 2% | [3]; at 11.0 µM 3% | [3]; at 33.0 µM 3% | [3]; at 100.0 µM 3% | [4]; at 1.2 µM 5% | [4]; at 3.7 µM 11% | [4]; at 11.0 µM 12% | [4]; at 33.0 µM 45% | [4]; at 100.0 µM 36% | [5]; at 1.2 µM 3% | [5]; at 3.7 µM 6% | [5]; [17] -12% | [5]; at 11.0 µM 9% | [5]; at 33.0 µM 35% | [5]; [18] 14% | [5]; at 100.0 µM 35% | [6]; at 1.2 µM 9% | [6]; at 3.7 µM 11% | [6]; [17] 14% | [6]; at 11.0 µM 15% | [6]; at 33.0 µM 33% | [6]; [18] 19% | [6]; at 100.0 µM 33% | [7]; at 1.2 µM 6% | [7]; at 3.7 µM 9% | [7]; at 11.0 µM 16% | [7]; at 33.0 µM 32% | [7]; at 100.0 µM 27% | [8]; [17] -3% | [8]; [18] 2% | [9]; at 1.2 µM 9% | [9]; at 3.7 µM 16% | [9]; at 11.0 µM 16% | [9]; at 33.0 µM 38% | [9]; at 100.0 µM 38% | [10]; [17] -7% | [10]; [18] 27% | [11]; at 1.2 µM 3% | [11]; at 3.7 µM 7% | [11]; [17] 7% | [11]; at 11.0 µM 9% | [11]; at 33.0 µM 19% | [11]; [18] 56% | [11]; at 100.0 µM 23% | [12]; at 1.2 µM 6% | [12]; at 3.7 µM 11% | [12]; at 11.0 µM 15% | [12]; at 33.0 µM 28% | [12]; at 100.0 µM 30% | [13]; at 1.2 µM 6% | [13]; at 3.7 µM 12% | [13]; at 11.0 µM 14% | [13]; at 33.0 µM 32% | [13]; at 100.0 µM 29% | [14]; [17] 36% | [14]; [18] 54% | [15]; at 1.2 µM 6% | [15]; at 3.7 µM 16% | [15]; at 11.0 µM 29% | [15]; at 33.0 µM 52% | [15]; at 100.0 µM 46%

Cc1nc2sc3c(c2c(=O)o1)CCCC3
inactive: [1]; at 1.2 µM 0% | [1]; at 3.7 µM 2% | [1]; at 11.0 µM 1% | [1]; at 33.0 µM 6% | [1]; at 100.0 µM 4% | [2]; at 1.2 µM -1% | [2]; at 3.7 µM 0% | [2]; at 11.0 µM 1% | [2]; at 33.0 µM -1% | [2]; at 100.0 µM 2% | [3]; at 1.2 µM -6% | [3]; at 3.7 µM -8% | [3]; at 11.0 µM -10% | [3]; at 33.0 µM -3% | [3]; at 100.0 µM -1% | [4]; at 1.2 µM -1% | [4]; at 3.7 µM -1% | [4]; at 11.0 µM 18% | [4]; at 33.0 µM -2% | [4]; at 100.0 µM 7% | [5]; at 1.2 µM 0% | [5]; at 3.7 µM 2% | [5]; [17] 18% | [5]; at 11.0 µM -11% | [5]; at 33.0 µM 7% | [5]; [18] 10% | [5]; at 50.0 µM 4.2% | [5]; at 100.0 µM 5% | [6]; at 1.2 µM 2% | [6]; at 3.7 µM 2% | [6]; [17] 5% | [6]; at 11.0 µM 2% | [6]; at 33.0 µM 6% | [6]; [18] -4% | [6]; at 50.0 µM 25.3% | [6]; at 100.0 µM 6% | [7]; at 1.2 µM 0% | [7]; at 3.7 µM -4% | [7]; at 11.0 µM 2% | [7]; at 33.0 µM 13% | [7]; at 100.0 µM 10% | [8]; [17] -6% | [8]; [18] 14% | [8]; at 50.0 µM 26.6% | [9]; at 1.2 µM -1% | [9]; at 3.7 µM 1% | [9]; at 11.0 µM 2% | [9]; at 33.0 µM 6% | [9]; at 100.0 µM 14% | [10]; [17] 23% | [10]; [18] 3% | [10]; at 50.0 µM 4.5% | [11]; at 1.2 µM 6% | [11]; at 3.7 µM 18% | [11]; [17] 30% | [11]; at 11.0 µM 31% | [11]; at 33.0 µM 39% | [11]; [18] 51% | [11]; at 100.0 µM 28% | [12]; at 1.2 µM -1% | [12]; at 3.7 µM 1% | [12]; at 11.0 µM 1% | [12]; at 33.0 µM 3% | [12]; at 100.0 µM 4% | [13]; at 1.2 µM 1% | [13]; at 3.7 µM -3% | [13]; at 11.0 µM 5% | [13]; at 33.0 µM 2% | [13]; at 100.0 µM 2% | [16]; at 1.2 µM -2% | [16]; at 3.7 µM -4% | [16]; at 11.0 µM -2% | [16]; at 33.0 µM 1% | [16]; at 100.0 µM 2% | [15]; at 1.2 µM -3% | [15]; at 3.7 µM -3% | [15]; at 11.0 µM -4% | [15]; at 33.0 µM -15% | [15]; at 100.0 µM 1%
active: [11]; at 50.0 µM 72.9%

CC(C)OC(=O)NNc1cccc(Cl)c1
inactive: [1]; at 1.2 µM 1% | [1]; at 3.7 µM 10% | [1]; at 11.0 µM 57% | [2]; at 1.2 µM 1% | [2]; at 3.7 µM 8% | [2]; at 11.0 µM 35% | [3]; at 1.2 µM 6% | [3]; at 3.7 µM 33% | [4]; at 1.2 µM 0% | [4]; at 3.7 µM 7% | [5]; at 1.2 µM 4% | [5]; at 3.7 µM 26% | [5]; [17] 13% | [6]; at 1.2 µM 0% | [6]; at 3.7 µM 11%
active: [1]; at 33.0 µM 96% | [1]; at 100.0 µM 97% | [2]; at 33.0 µM 95% | [2]; at 100.0 µM 96% | [3]; at 11.0 µM 93% | [3]; at 33.0 µM 98% | [3]; at 100.0 µM 98% | [4]; at 11.0 µM 87% | [4]; at 33.0 µM 98% | [4]; at 100.0 µM 99% | [5]; at 11.0 µM 98% | [5]; at 33.0 µM 98% | [5]; [18] 95% | [5]; at 50.0 µM 96.1% | [5]; at 100.0 µM 97%
